Assay results reported in PubChem BioAssay AID1063 (University of Pittsburgh Molecular Library Screening Center, 2008).
Among all 200,000 compounds or so, about 18,000 (9%) were called active. No stated cut-off is given here; in the data, active means inhibition above about 50%; inactive means the rest. The full list was thinned out, with actives kept by preference.

Experiment: antileishmanial activity against promastigotes – primary screen (AID 1063);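 further: promastigotes grown with compound for 44 hours at 28 °C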
Details: Leishmania major promastigotes, resazurin fluorescence viability; at 10 µM; hits give high values

| Structure (SMILES) | inhibition |
| --- | --- |
| CCC1(CC)NC(=O)N(CC(=O)OCC(=O)NC(=O)c2ccccc2)C1=O | 10.3% (inactive) |
| CN(C)S(=O)(=O)c1ccc(NC(=O)N2CCOCC2)cc1 | -2.72% (inactive) |
| CCOC(=O)c1cccc(NC(=O)CN(c2ccc(C)cc2)S(=O)(=O)c2c(C)noc2C)c1 | 22.7% (inactive) |
| COc1ccc(CNC(=O)CN2CCC(n3nnc4cc(F)ccc43)CC2)cc1 | 2.66% (inactive) |
| CN(C)c1ccc(C(CNC(=O)c2ccc(F)cc2)c2c[nH]c3ccccc23)cc1 (stereo not drawn) | 96.3% (active) |
| CNC(=S)N1CCC(NC(=O)C(Cc2ccc(F)cc2)NC(C)=O)CC1 (stereo not drawn) | -5.13% (inactive) |
| CN(C)N(C)C(=O)C(O)(c1ccccc1)c1ccccc1 | -4.98% (inactive) |
| S=C1Nc2cc(Cl)ccc2Sc2ccccc21 | -5.54% (inactive) |
| COc1ccc(C(=O)CSc2nc(C)cc(C)n2)cc1[N+](=O)[O-] | 16% (inactive) |
| COCCCNC(=S)NCCNc1nc2cc(C)c(C)cc2cc1C#N | 19.8% (inactive) |
| CC(C)C(=O)Nc1cccc(NC(=S)NC(=O)C(c2ccccc2)c2ccccc2)c1 | 100% (active) |
| O=C(Nc1ccc2ccccc2c1)Nc1ccc2snnc2c1 | 100% (active) |
| COc1cccc2c(N/N=C/c3ccco3)cc(C)nc12 | 2.22% (inactive) |
| Cc1ccc(Cl)c(NC(=O)CN(C)CC(=O)Nc2ccc(F)c(F)c2F)c1Cl | 0.59% (inactive) |
| C=CCN(Cc1nc(-c2cc(OC)c3c(c2)OCO3)oc1C)C1CCS(=O)(=O)C1 (stereo not drawn) | 64.6% (active) |
| C/C=C/c1ccc(OCC(O)CN2CCCCCCC2)c(OC)c1 (stereo not drawn) | -0.01% (inactive) |
| O=C(COC(=O)C12CC3CC(CC(O)(C3)C1)C2)NC12CC3CC(CC(C3)C1)C2 | 17.4% (inactive) |
| O=C(Nc1ccc(N2CCN(C(=O)c3cccs3)CC2)cc1)c1cccnc1Cl | 16.4% (inactive) |
| O=C(Cc1cccs1)Nc1nnc(C2CC2)s1 | -7.6% (inactive) |
| CCOC(=O)c1c(C)[nH]c(C2=NNC(=NC(C)COC)SC2)c1C (stereo not drawn) | 8.5% (inactive) |
| O=C(COC(=O)/C=C/c1ccc(S(=O)(=O)N2CCCCCC2)cc1)NCc1ccccc1Cl | 65.4% (active) |

| Structure (SMILES) | inhibition |
| --- | --- |
| Cn1c(SCC(=O)NC2CCCCC2)nnc1-c1ccc(N)cc1 | -1.08% (inactive) |
| COCCCNC(=O)/C=C/c1ccc(OCc2c(F)cccc2Cl)cc1 | 16% (inactive) |
| COc1ccc(S(=O)(=O)N2CCOCC2)cc1C(=O)Nc1nc2ccccc2s1 | -3.71% (inactive) |
| O=C(O)Cc1sc(-c2ccc(C(=O)O)cc2)nc1-c1ccccc1 | -1.45% (inactive) |
| CCCCN(CC)CCCNC(=O)c1ccc(CSc2nc3ccncc3[nH]2)cc1 | -5.43% (inactive) |
| O=C(CCn1ccc([N+](=O)[O-])n1)Nc1nccs1 | 11.6% (inactive) |
| COc1cccc(NC(=O)c2nn(-c3ccc(OC)cc3OC)c(=O)c3ccccc23)c1 | -3.79% (inactive) |
| COc1ccc2[nH]c(C)c(CCN(Cc3cccs3)C(=S)Nc3ccccc3OC)c2c1 | 66.1% (active) |
| O=C(Nc1ccc(Sc2ccc(Br)cc2)cc1)c1ccco1 | -2.45% (inactive) |
| COc1ccc(CNC(=O)C2CCN(S(C)(=O)=O)CC2)cc1 | 7.6% (inactive) |
| CCCn1nc(C(=O)Nc2ccc3nc(C)sc3c2)c2ccccc2c1=O | 80.4% (active) |
| CC(C)c1csc(CN2CCC(CO)(Cc3ccccc3)CC2)n1 | 14.2% (inactive) |
| CCN(CC)c1ccc2c(Nc3ccccc3)c(C=O)c(=O)oc2c1 | -4.13% (inactive) |
| Cc1ccccc1C(=O)OC1OC(=O)C(Cl)=C1Nc1ccccc1 (stereo not drawn) | 2.63% (inactive) |
| CC/C(Cc1ccccc1)=N/NC(=O)CCn1nnc2ccccc21 | -2.64% (inactive) |
| Cc1ccc2c(C(=O)CN3CCCC3)c(C)[nH]c2c1 | 8.69% (inactive) |
| COc1cccc2sc(NNC(=O)c3nc4ccccc4s3)nc12 | 48.5% (inactive) |
| Cc1ccc2nc(-c3ccc(NC(=O)c4cccnc4)cc3)oc2c1 | -5.33% (inactive) |
| CCN(CC)CCCSc1nc2ccccc2s1 | 70.2% (active) |
| Cc1cccc(C)c1NC(=O)CNC(=O)Cc1ccc(Br)cc1 | -3.9% (inactive) |
| Cc1ccccc1-n1nc(SCC(=O)O)sc1=S | -4.01% (inactive) |

| Structure (SMILES) | inhibition |
| --- | --- |
| O=C(C1CCN(C2CCN(Cc3cccc4c3OCO4)CC2)CC1)N1CCOCC1 | 76.2% (active) |
| CCCCC1N2CC3([N+](=O)[O-])CN1CC([N+](=O)[O-])(C2)C3(C)C (stereo not drawn) | -3.35% (inactive) |
| CC(Sc1nncn1C)C(=O)Nc1cc(C(F)(F)F)ccc1N1CCOCC1 (stereo not drawn) | -8.57% (inactive) |
| COc1ccccc1N1CCN(CCCCOc2ccc(F)cc2)CC1 | -5.52% (inactive) |
| CSC1=N/C(=C\c2ccc3c(c2)OCO3)C(=O)S1 | 17.7% (inactive) |
| O=C1N=C(N2CCCC2)S/C1=C\c1cccc(Br)c1 | 96.6% (active) |
| S=c1[nH]nc(-c2cccs2)n1/N=C/c1cccs1 | -14.7% (inactive) |
| CCC(C)(C)n1nnnc1C(c1ccccc1OC)N1CCSCC1 (stereo not drawn) | 6.66% (inactive) |
| CCOc1cc(N2CCOCC2)c(OCC)cc1NC(=O)c1ccc(C)s1 | 6.96% (inactive) |
| S=C(Nc1cccc(Cl)c1)Nc1ccc2cn[nH]c2c1 | 10.9% (inactive) |
| O=C(Cc1ccccc1)NNC(=O)C1CCN(c2ncccn2)CC1 | -9.12% (inactive) |
| Cc1cc(C)c2nc(SCCC#N)nc(C)c2c1 | 5.11% (inactive) |
| COc1ccc(/C=N/Nc2nc3ccccc3c(=O)[nH]2)cc1 | 36.7% (inactive) |
| Cc1ccc(NC(=O)c2ccccn2)cc1S(=O)(=O)N1CCOCC1 | -1.09% (inactive) |
| OCCC1CN(Cc2ccc3nsnc3c2)CCN1C1CCCCC1 (stereo not drawn) | 13.5% (inactive) |
| COc1ccccc1N1CCN(C(=O)c2cn(-c3ccccc3)nc2-c2cccnc2)CC1 | 84.2% (active) |
| O=C(Nc1ccc(Br)cn1)c1ccc([N+](=O)[O-])cc1Cl | 13.7% (inactive) |
| COCCN(C(=O)CCC(=O)Nc1nccs1)C(C(=O)NC(C)(C)C)c1ccc(Cl)cc1 (stereo not drawn) | -1.47% (inactive) |
| O=C(/C=C/c1ccc2c(c1)OCO2)NCc1cn2cc(Cl)ccc2n1 | -4.11% (inactive) |
| Cn1c(-c2ccc(F)cc2)cnc1SCC(=O)NNC(=O)Cc1ccccc1 | 0.35% (inactive) |
| COc1ccc(N(C)S(=O)(=O)c2cccc3nsnc23)cc1 | -1.4% (inactive) |
